In the library only some 2.2% were active in any assay of this set; here they are far more common.
FUS suppressor = qHTS for Suppressors of FUS Proteinopathy: Primary screen using FUS-linked yeast assay. 0.24% of 390,000 active. Potency, µM (highest dose often 76.6 µM), usual class: activators. S. cerevisiae FUS-expressing, growth rescue, OD600, 24 h;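 further: plate controls were DMSO vehicle for no effect and reference control for full effect; nearly all actives have a fitted effect of over 55% in size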
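Yeast FUS proteinopathy model; galactose-induced FUS (2%), starting OD 0.005. Cpds in dilution series, 24hr, 30C, 99% humidity. Abs 600 nm growth. Pos ctrl CP55940 (top 92uM final); neg ctrl DMSO.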
aSyn rescue = qHTS of alpha-syn Inhibitors; Yeast expressing alpha-synuclein, growth rescue, BacTiter-Glo, 24 h; Potency, µM (doses to about 46.1 µM), for inactives: top-dose growth rescue (activation), most hits filed as activators; 0.14% of 370,000 active; AID 652106, 2013; further: % of control where 0% means no effect; nearly all actives have a fitted effect of over 65% in size
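Screening used galactose-induced yeast with toxic alpha-synuclein levels, exposed to compound for 24 hr at 30 deg C. Cell growth, read with BacTiter-Glo luminescence, gave the measured signal.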
TDP43 rescue = qHTS of TDP-43 Inhibitors | 1.8% of 410,000 active | Potency, µM (highest dose often 46.1 µM), without a hit: at the highest dose growth rescue (activation), actives largely listed as activators | TDP-43 expressing yeast growth rescue, BacTiter-Glo, 24 h | AID 652104, 2013; further: % of control where 0% means no effect; nearly all actives have a fitted effect of over 50% in size
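In this qHTS, compounds that restore growth of yeast expressing TDP-43 appear as activators. Cells (OD600=0.02, galactose medium, raffinose-pregrown) are incubated with compound 24 hr at 30 deg C and growth is quantified by BacTiter-Glo.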
Abeta rescue = qHTS for compounds that reverse cellular toxicity of Amyloid beta (A-beta) peptide in yeast: Primary Screen; AID 1347071, 2019; 0.063% of 410,000 active; yeast expressing A-beta42, growth rescue, OD600, 48 h; response scale: 0% DMSO, 100% iron-clioquinol control; Potency, µM (doses to about 46.1 µM), usual class: activators; further: nearly all actives have a fitted effect of over 55% in size
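Yeast A-beta toxicity model in growth medium with pinned compounds, 48 h at 30 C; growth read as absorbance at 600 nm. Normalized to FeCl3/clioquinol equimolar mix (positive) and DMSO (negative).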
Mito fusion yeast = qHTS Assay for Small Molecule Inhibitors of Mitochondrial Division or Activators of Mitochondrial Fusion. S. cerevisiae fusion-defective mutant growth rescue, CellTiterGlo 48 h. Potency, µM (highest dose often 46.1 µM), without a hit: at the highest dose growth rescue (activation), usual class: activators. 0.23% of 320,000 active. AID 485298, 2010; further: % of control where 0% means no effect; nearly all actives have a fitted effect of over 45% in size
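Temperature-sensitive fusion-defective S. cerevisiae (e.g. fzo1-1, mgm1-5) were grown with compound in YPEG medium (3% ethanol, 3% glycerol) for 48 hours at 37C. Growth rescue was measured as viability by CellTiterGlo luminescence after 10 minutes at ambient.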
The depositor's hits bear a star; i = inactive; ? = inconclusive; · = no result given; [ ] = remark or other dose. The call rests on the fitted dose curve; in most records, active means well fitted curve in the direction sought with a large enough effect; inconclusive means small, poorly fitted or top-dose-only effect, or another doubt; inactive means no such curve, though single readings can be large; an effect the other way counts as inactive or inconclusive. Potency means the concentration at half of the fitted maximal effect.

SMILES | FUS suppressor | aSyn rescue | TDP43 rescue | Abeta rescue | Mito fusion yeast
COc1ccccc1N1CCN(C(=O)/C=C/c2ccc3c(c2)OCO3)CC1 | i | 5% | ? | i | 2%
Cc1ccc(-n2c(C)nc3c(cnn3-c3ccccc3Cl)c2=O)cc1C | i | 0% | 11µM* | i | -1%
Cc1ccc(-c2onc(C)c2C)cc1S(=O)(=O)N1CCCCC1 | i | · | 22µM* | i | ·
CCCCn1c(=O)c2oc3ccccc3c2n(Cc2ccccc2C)c1=O | i | · | 27% | i | ·
O=C(CSc1ncc2c(n1)-c1cc(Cl)ccc1N(Cc1ccccc1)S2(=O)=O)NCc1ccccc1 | i | · | 23% | i | ·
COc1ccc(OC)c(CCNC(=O)c2cnn(-c3ccccc3)c2C2CCN(C(=O)OC(C)(C)C)CC2)c1 | ? | · | 14% | i | ·
Clc1ccccc1C1=Nn2c(nnc2-c2ccncc2)SC1 | i | 10% | 11µM* | i | 2%
CC(Sc1nnc(NC2CC2)s1)C(=O)Nc1ccc(N2CCOCC2)cc1 (configuration not stated) | i | 5% | ? | i | 1%
c1nc(SSc2ncc3n[nH]nc3n2)nc2n[nH]nc12 | · | 4% | · | · | ·
Clc1ccccc1N=C1NN=C(c2cccs2)CS1 | i | 8% | 11µM* | i | ?
CC(C)(C)c1ccc(C(=O)Nc2cc(Cl)ccc2-c2nn[nH]n2)cc1 | i | · | · | · | ·
Cc1ccc(C)c(N2CCN(C(=O)C3CCN(C(=O)c4cc5sccc5n4C)CC3)CC2)c1 | ? | · | 13µM* | i | ·
Fc1ccc(NCc2nnc(SCc3ccccc3)o2)cc1 | i | 4% | ? | i | 23%
NS(=O)(=O)c1ccc(NC(=S)Nc2ccc(C(=O)N3CCCCC3)cc2)cc1 | i | 1% | -2% | i | 4%
CC1CCCN(c2ncnc3c2cnn3-c2ccc(Cl)cc2)C1 (configuration not stated) | i | -1% | 14µM* | i | 5%
COc1ccc(-c2[nH]ncc2-c2ccc(Cl)cc2)c(O)c1 | ? | ? | ? | ? | 13%
COc1cc2[nH]c(=O)n(CCCCCC(=O)N3CCN(c4cccc(C(F)(F)F)c4)CC3)c(=O)c2cc1OC | i | · | 0% | i | ·
CCOC(=O)C1CCN(C(=O)c2sc3nc(-c4ccccc4)cn3c2C)CC1 | · | -2% | ? | i | -1%
Cc1cc(C)c2nc(NNC(=O)c3ccc(S(=O)(=O)N4CCCCC4)cc3)sc2c1 | ? | -1% | 6.3µM* | i | -8%
Cc1ccc(NC(=O)C(=O)NNC(=O)c2cccs2)cc1 | i | -5% | 3% | i | 0%
Cc1ccc(Nc2ncc(C(=O)N3CCN(c4cccc(Cl)c4)CC3)c3ccccc23)cc1Cl | ? | · | 16µM* | i | ·
COc1ccc(S(=O)(=O)NCCc2sc(-c3cccnc3)nc2C)cc1OC | i | 0% | 17% | i | ·
Cc1ccc(CNC(=O)C(C)n2c(=O)cc(-c3ccccc3)c3c(C)nn(C)c32)cc1 (configuration not stated) | i | · | 22µM* | i | ·
O=C(NC(=S)Nc1ccc(NC(=O)c2cccs2)cc1)c1ccco1 | · | -1% | 7% | i | 2%
COc1ccccc1Cc1c(-c2ccco2)nc2c3ccccc3ccn12 | i | 1% | 22µM* | i | ·
SMILES | FUS suppressor | aSyn rescue | TDP43 rescue | Abeta rescue | Mito fusion yeast
COc1ccc2nc(C)cc(SCC(=O)NNC(=O)COc3ccccc3)c2c1 | · | -6% | 3% | i | 2%
CCC1CCc2sc(C(=O)N(C)CC(=O)Nc3ccc(OC)cc3)cc2C1 (configuration not stated) | i | 24% | 11µM* | i | 19%
CCC[C@H]1NC(=O)[C@H](C)N(C)C(=O)C(C)(C)C(=O)C(C)NC(=O)[C@H](Cc2ccc(OC)cc2)N(C)C(=O)[C@H](C(C)C)N(C)C(=O)CNC(=O)[C@H](CC(C)C)N(C)C(=O)CNC(=O)[C@H]([C@@H](C)CC)OC(=O)[C@H]1C (some centres not stated) | ? | 11% | 35µM* | i | ·
CCOC(=O)c1cccc(NC(=O)[C@@H](c2ccccc2)N2Cc3ccccc3C2=O)c1 | i | · | 9% | i | ·
O=C(Nn1cc(C(=O)Nc2ccccc2F)c2ccccc2c1=O)c1cnccn1 | i | -18% | -7% | i | ?
CCCn1c(=S)[nH]c2cc(Cl)ccc21 | i | -6% | ? | ? | -6%
Nc1c(S(=O)(=O)c2ccccc2)c2nc3ccccc3nc2n1/N=C/c1ccco1 | i | 9% | 5% | i | 6%
O=C(Nc1ccccc1Cl)c1cccs1 | i | 1% | ? | i | 6%
Cc1ccc(C)c(N2CCN(CCCNC(=O)c3cnn(-c4ccccc4Cl)c3C3CCN(C(=O)OC(C)(C)C)CC3)CC2)c1 | i | · | 0% | i | ·
CCOC(=O)c1c(C)n(-c2ccccc2)c2ccc(OC(=O)c3ccccc3NC(=O)C(C)(C)C)cc12 | ? | · | ? | i | ·
c1coc(-c2cc3nc(NCc4ccc5c(c4)OCO5)ccn3n2)c1 | i | 6% | 18µM* | i | ·
Cc1cc(C)c(NC(=O)C2CCCO2)c(C)c1NC(=O)C1CCCO1 (configuration not stated) | i | 2% | 2% | i | 2%
Cc1ccc(Cc2c(-c3ccc(F)cc3)nc3c(C)cc(Br)cn23)cc1 | i | 3% | 22µM* | i | ·
Cn1cccc1CNC(=O)Nc1ccccc1 | 22µM* | 0% | -13% | i | -4%
O=C(NCc1ccc(Cl)cc1Cl)c1cccc(N2CCCS2(=O)=O)c1 | i | · | 21% | i | ·
O=C(c1cccs1)N1CCN(c2ccc(Cl)cc2)CC1 | i | 9% | ? | i | 0%
O=c1cc(-c2ccccc2)oc2ccccc12 | i | 1% | 19% | i | 6%
Cc1cc(Nc2cccc(Cl)c2)nc2ccc(NC(=O)c3cccc(N(C)C)c3)cc12 | ? | · | 16µM* | i | ·
COc1ccc2c(c1)CCc1sc(NC(=O)c3ccco3)nc1-2 | i | -7% | 20µM* | i | 12%
O=C(O)c1ccc(NCc2ccc(Br)cc2)cc1 | i | 3% | 3.5µM* | i | 5%
c1ccc(-c2nc3ccccc3c3nncn23)cc1 | i | 0% | ? | i | -5%
COc1ccc(C)c2sc(N3CCN(C(=O)c4ccco4)CC3)nc12 | i | · | 22µM* | i | ·
COc1ccccc1NS(=O)(=O)c1ccc(Br)s1 | i | 22% | 11µM* | i | 16%
CCCS(=O)(=O)N1CCC(n2c(C)nc3cccnc32)CC1 | i | · | 9% | i | ·
CCc1ccccc1N(C)C(=O)Cn1cnc2sc(C)c(S(=O)(=O)N3CCC(C)CC3)c2c1=O | i | · | 9% | i | ·
